From PubChem BioAssay (Tox21) come the findings set out here.

Values without a mark were called inactive. Activity calls are given as the source filed them. The call rests on the fitted dose curve; in most records, active means well fitted activation curve with a large enough effect in the repeat runs; inconclusive means weak or mixed curves; inactive means flat fitted curve, though single readings scatter.
On the % scale 0 is the no-effect control and ±100 the full control effect; potency means the concentration at half of the fitted maximal effect.

The experiment in a line: Caspase-3/7 induction in CHO-K1 cells by small molecules, qHTS assay (AID 1346980). Further: nearly all actives have a fitted effect of over 15% in size. The following applies: CHO-K1 caspase-3/7 induction, Caspase-Glo luminescence, 17 h; series mostly up to 92.4 µM; caspase-3/7 activation: at the top concentration. The text has this:
National Center for Advancing Translational Sciences [NCATS]
NIH Chemical Genomics Center [NCGC]
U.S. Environmental Protection Agency [EPA]
National Institutes of Environmental Health Sciences [NIEHS]
National Toxicology Program [NTP]
Apoptosis is a process of programmed cell death and plays a central role in the development of multicellular organisms. It is a highly regulated process and induces cell death by activating caspases, which are the members of cysteine aspartic acid-specific protease (caspase) family. Caspases involved in apoptosis are classified by their mechanism of action as initiator caspases (caspase-2, -8, -9 and -10) and executioner caspases (caspase-3, -6, and -7). Inhibition of apoptosis results in number of cancers, autoimmune diseases, inflammatory diseases and viral infection. To identify small molecule compounds that induce apoptosis, a homogeneous, luminescent Caspase-Glo 3/7 assay was used. Wild type CHO-K1 cells were used to screen Tox21 libraries for identifying caspase-3/7 activity inducers.
CHO-K1 cells were dispensed at 1,500 per well in 5uL of culture medium into white solid bottom 1536-well plates (Corning Life Sciences, Corning, NY) using a Multidrop Combi (Thermo Scientific, Waltham, MA) dispenser. The assay plates were incubated at 37 C and 5% CO2 for 5hr, and then 23nL of compounds dissolved in DMSO and positive control were transferred using a Pintool station (Wako, San Diego, CA). The assay plates were incubated at 37C and 5% CO2 for 17hr. For caspase-3/7 activity read, 4uL of Caspase-Glo 3/7 reagent (Promega Corporation, Madison, WI) was added to each well of the assay plates using Flying Reagent Dispenser (FRD, Aurora Discovery, San Diego, CA) and incubated the assay plates at room temperature for 30min. The luminescence signal was quantified using a ViewLux plate reader (Perkin Elmer, Shelton, CT).
A general note: In qHTS, concentration-response curves come from the screen itself.
For the compound `CC(C)=CC(=O)C=C(C)C`, the “caspase-3/7 activation” value was -0.0343%.

Consider `CCOC(=O)c1ccccc1C(=C1C=C(Br)C(=O)C(Br)=C1)c1cc(Br)c(O)c(Br)c1`, for which the “caspase-3/7 activation” value is 1.98% [at 42.5 µM].

Consider `CC1CC(OC(=O)C(O)c2ccccc2)CC(C)(C)N1C` (stereo not given), for which the “caspase-3/7 activation” value was -0.0076% [at 42.5 µM].

Regarding `CCC(C)COC(C)=O` (stereo not given), the “caspase-3/7 activation” value is -0.698%.

Consider `O=C(O)C[C@H](NC(=O)OCc1ccccc1)C(=O)O`, for which the “caspase-3/7 activation” value is 1.4%.

On to `O=C1c2ccccc2C(=O)N1CCc1noc(-c2ccc(CN3CCCCCC3)s2)n1`, for which the “caspase-3/7 activation” value is -0.298%.

For `Cc1cc(=O)c2c(O)c3c(O)cc(=O)c4c3c3c(cc(O)c1c23)C(C)(C)C=4O`, the caspase-3/7 activation was -1.78% [at 19 µM].

For the compound `O=C=Nc1cccc(C(F)(F)F)c1`, the “caspase-3/7 activation” value was -3.19%.

For `Cc1cc(O)ccc1O`, the “caspase-3/7 activation” value was -6.59%.

As to `COc1ccccc1Oc1c(NS(=O)(=O)c2ccc(C(C)(C)C)cc2)nc(-c2ncccn2)nc1OCCO`, the “caspase-3/7 activation” value was -1.72% [at 42.5 µM].

Turning to `CCCCCCCCOc1ccc(C(=O)O)cc1`, the “caspase-3/7 activation” value was -3.87%.

`Nc1ccc(N=Nc2ccccc2)c(N)c1`: the “caspase-3/7 activation” value was -6.68%.

Consider `CC1=C(Br)C(=O)C(Br)=C/C1=C(/c1ccccc1S(=O)(=O)O)c1cc(Br)c(O)c(Br)c1C`, for which the “caspase-3/7 activation” value is -4.03% [at 42.5 µM].

With `O=C1C(=O)c2ccccc2C(O)=C1C1CCC(c2ccc(Cl)cc2)CC1` (stereo not given), the “caspase-3/7 activation” value was -2.79% [at 42.5 µM].

`O=C1NCCN1CCO`: the “caspase-3/7 activation” value is 0.586%.

Consider `CC/C=C1/OC(=O)c2ccccc21`, for which the “caspase-3/7 activation” value is -1.24%.

As to `Cc1ccccc1S`, the “caspase-3/7 activation” value was 0.71% [at 42.5 µM].

As for `CN1C(=O)c2ccccc2C1=O`, the “caspase-3/7 activation” value is -0.715%.

On to `CC(O)c1ccccc1` (stereo not given), for which the “caspase-3/7 activation” value is -0.779%.

Regarding `CC(=O)NC1(c2cccc(F)c2)CCN(CC[C@@]2(c3ccc(Cl)c(Cl)c3)CN(c3ccccc3)C(=O)CO2)CC1`, the Potency is 48.7 µM (active).

For `C=C(C)C(=O)OCCCCCCCCCCCCC`, the “caspase-3/7 activation” value was 0.154%.

With `COc1ccccc1N1CCN(CC(O)COc2cccc3ccccc23)CC1` (stereo not given), the “caspase-3/7 activation” value is 0.173% [at 42.5 µM].

Turning to `O=C(O)c1ccc(OCCCOc2ccc(C(=O)O)cc2)cc1`, the “caspase-3/7 activation” value is 0.116% [at 42.5 µM].

For `C(=C\c1ccccc1)/c1ccccc1`, the “caspase-3/7 activation” value was -0.163%.

As to `C=COCC(C)C`, the “caspase-3/7 activation” value is 0.804%.

Take `CCOC(C)=O`: the “caspase-3/7 activation” value is 0.0118%.

For the compound `CC(=O)N/N=C/c1ccc([N+](=O)[O-])o1`, the “caspase-3/7 activation” value is 0.709% [at 42.5 µM].

For `Cc1ccccc1N=C(N)Nc1ccccc1C`, the “caspase-3/7 activation” value is -1.48%.

`c1ccc2sc(SN(C3CCCCC3)C3CCCCC3)nc2c1`: the “caspase-3/7 activation” value is 0.967%.

`CCC(=O)OC`: the “caspase-3/7 activation” value is 2.19%.

For `C=C(C)[C@@H]1CCC2=CCC[C@@H](C)[C@]2(C)C1`, the “caspase-3/7 activation” value was -0.281%.

Consider `O=C(CCc1ccc(O)cc1)c1c(O)cc(O)cc1O`, for which the “caspase-3/7 activation” value is -3.23%.

`CCOC(=O)c1ccc(C#Cc2ccc3c(c2)C(C)(C)CCS3)nc1`: the “caspase-3/7 activation” value is 3.05% [at 42.5 µM].

In the case of `CN(C)CCN1C(=O)c2ccccc2N(C)c2ccccc21`, the “caspase-3/7 activation” value is -0.597% [at 42.5 µM].

For the compound `O=[N+]([O-])c1ccc(O/N=C/c2cc(Br)c(O)c(Br)c2)c([N+](=O)[O-])c1`, the “caspase-3/7 activation” value is -4.04%.

As for `C=C1c2cccc(O)c2C(O)=C2C(=O)[C@]3(O)C(O)=C(C(N)=O)C(=O)[C@@H](N(C)C)[C@@H]3[C@@H](O)[C@H]12`, the “caspase-3/7 activation” value is 0.927% [at 42.5 µM].

For `C[C@]12CC[C@@H]3c4ccc(O)cc4CC[C@H]3[C@@H]1CC[C@@H]2OC(=O)CCC1CCCC1`, the Potency is 43.3 µM (active).

`O=c1cc(-c2ccccc2)oc2cc(O)cc(O)c12`: the “caspase-3/7 activation” value is -4.96%.

On to `C[C@@]12CCC[C@H]1[C@@H]1CC[C@H]3C[C@@H](O)CC[C@]3(C)[C@H]1CC2`, for which the “caspase-3/7 activation” value was 1.03% [at 42.5 µM].

As for `CC1(C)[C@H](C(=O)O)N2C(=O)C[C@H]2S1(=O)=O`, the “caspase-3/7 activation” value was -0.255% [at 42.5 µM].
